Sensor-assay potency score (higher = more potent) data for 36 sequences are collected here from the OligoGym collection.

Some targets named below: LHFPL3; LHX3; LHFPL5; LHX9; LHFPL4.
Common to all, as to assay: pooled miR-30 sensor sort-seq; sequence = guide strand
What all share (settings): shRNA
Further: reference of the scale not given here.

TTTTACTTCATCTGAGTCCCAG showed a sensor-assay potency score (higher = more potent) with LHFPL3 of 0.0126.
Still for that read-out and setting: to TACATGTTAACTCTAGAGCATT belongs -1.25.
For TAGGTCAGAACTGGGTCCGTTC, in the test with LHX3, the sensor-assay potency score (higher = more potent) is -0.902.
The sequence AACATAAGTAACACATTTCTGA showed a sensor-assay potency score (higher = more potent) with LHFPL5 of -0.109.
On the same count and under the same terms, under TAACACATTTCTGAAGCTGGTA stands 0.181.
In the test with LHX9, TTAAAGTGGTCGCAGTGCCGGG yielded a sensor-assay potency score (higher = more potent) of -1.18.
Regarding TTGCAGATGAAGAACAGGCTGA, the sensor-assay potency score (higher = more potent) in the test with LHFPL5 worked out at 0.379.
Sequence TAGTTTGTGAGGGGCTTCCGGA had a sensor-assay potency score (higher = more potent) with LHX9 of -1.17.
Turning to TTTGGCAACAGACATCTGTGGG, the sensor-assay potency score (higher = more potent) with LHX3 was -0.246.
Still for that read-out and setting: to TTTCATGTCTAGAAATAGCAGC belongs 0.283.
In the test with LHX9, TGTCACTACAGTGATAGTGGGA displayed a sensor-assay potency score (higher = more potent) of 0.281.
Take TTGAAGTCTTGGAAAGAGCTGA: the sensor-assay potency score (higher = more potent) with LHX3 was found to be 0.479.
As for TGCGTTTTGGAACCAAACCTGC, the sensor-assay potency score (higher = more potent) with LHX9 is -1.08.
For TTTGACTTACACACAGGCCAGC, the sensor-assay potency score (higher = more potent) with LHX3 was -0.684.
In turn, TAGTGCTCGTGGTAGAGCTTGG had a sensor-assay potency score (higher = more potent) in the test with LHFPL4 of -0.315.
As to TTGACGCTGTCGCCGATCCAGT, in the test with LHFPL5, the sensor-assay potency score (higher = more potent) was -1.35.
In turn, TAGTGTTATAATAAAAGGCTTC returned a sensor-assay potency score (higher = more potent) in the test with LHFPL5 of -0.225.
TTTCTGGGCAAGCTGCTTGAGG gave a sensor-assay potency score (higher = more potent) with LHX9 of -0.927.
In turn, TTGAACATAAGTAACACATTTC returned a sensor-assay potency score (higher = more potent) in the test with LHFPL5 of -0.364.
The sequence TTGCAGTAAACGCTCTCCCCTC showed a sensor-assay potency score (higher = more potent) in the test with LHX3 of -0.865.
As to TAGTTGGTATGGTAGATCTTGG, the sensor-assay potency score (higher = more potent) with LHFPL5 was -1.03.
With TTGGCAACAGACATCTGTGGGT, the sensor-assay potency score (higher = more potent) with LHX3 was 0.209.
In the test with LHFPL5, TAGACTGTGGCCGTGTTGCAGA registered a sensor-assay potency score (higher = more potent) of -0.721.
In the test with LHX3, ATGAGGTAGAACTCGTCGCCCG returned a sensor-assay potency score (higher = more potent) of -1.34.
The same measure, in the same setting: to TTGAGACACTTGCTGTGCCAGT belongs -0.489.
Turning to TTGTCTCAGGAGACTGTCCAGT, in the test with LHFPL5, the sensor-assay potency score (higher = more potent) was -0.336.
In turn, TAAAGTGGTCGCAGTGCCGGGT had a sensor-assay potency score (higher = more potent) with LHX9 of -0.418.
In the test with LHX3, TTGAAAAAGTCGTCCTTGCAGT showed a sensor-assay potency score (higher = more potent) of -0.456.
On the same count and under the same terms, to TTGTCCGACTTGGAGCCGCCGC belongs -1.19.
Sequence TTGAGGTCCTTGGCATCCGGGT registered a sensor-assay potency score (higher = more potent) in the test with LHX9 of -1.42.
Same read-out and setting: under TTCCTTCTGAATTTGGCTCGTG stands 0.209.
As to TATAACAAATTACTTGAACATA, the sensor-assay potency score (higher = more potent) with LHFPL5 was -1.51.
TTACATTCACAGCACTTCAGGC came in with a sensor-assay potency score (higher = more potent) with LHX9 of -0.155.
Sequence TTCTGAATTTGGCTCGTGCGTT gave a sensor-assay potency score (higher = more potent) with LHX9 of -1.08.
Still for that read-out and setting: to TACAGTGATAGTGGGATTGGTC belongs -0.245.
In the case of TACAGTAGGAGGTCTTGTCTCA, the sensor-assay potency score (higher = more potent) in the test with LHFPL5 is -0.0507.
